{"source": "PubChem BioAssay AID1645855", "about": "(Buhrlage Lab, Dana-Farber Cancer Institute and Novartis …, 2021)", "note": "The campaign covered roughly 47,000 compounds. About 3,100 (6.6%) were called active. Rule as the data show it: active = inhibition above about 30%; inactive = the rest. This excerpt belongs to a sample that is enriched for actives.", "data": [{"target": "Ubiquitin carboxyl-terminal hydrolase 17-like protein 5 (Homo sapiens) (UniProt A8MUK1)", "sequence (A8MUK1 whole entry, looked up)": "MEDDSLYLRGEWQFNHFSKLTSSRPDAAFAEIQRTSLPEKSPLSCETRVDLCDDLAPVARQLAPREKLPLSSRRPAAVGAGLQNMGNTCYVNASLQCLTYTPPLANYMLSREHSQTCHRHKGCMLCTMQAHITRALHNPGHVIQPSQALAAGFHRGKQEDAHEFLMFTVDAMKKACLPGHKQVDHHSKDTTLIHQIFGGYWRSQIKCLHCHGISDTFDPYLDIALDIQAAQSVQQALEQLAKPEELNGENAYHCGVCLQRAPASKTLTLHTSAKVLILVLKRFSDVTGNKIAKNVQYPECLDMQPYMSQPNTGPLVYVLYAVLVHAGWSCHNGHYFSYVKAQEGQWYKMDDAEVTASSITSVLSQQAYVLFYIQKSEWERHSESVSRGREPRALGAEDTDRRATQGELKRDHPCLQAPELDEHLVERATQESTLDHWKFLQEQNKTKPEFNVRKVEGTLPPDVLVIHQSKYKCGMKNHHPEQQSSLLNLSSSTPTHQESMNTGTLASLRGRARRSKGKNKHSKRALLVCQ", "experiment": "inhibitors of human USP17 deubiquitinase (AID 1645855)", "conditions": "purified USP17, Ub-rhodamine cleavage fluorescence, 3 h; at 50 µM; hits give high values", "values": [{"smiles": "Fc1cccc(Nc2nc(-c3ccncc3)nc3c2CCC3)c1", "inhibition": "48.8% (active)"}, {"smiles": "Cc1cc(O)c(=O)cc2c1C[C@H]1CC(C)(C)/C=C/C[C@@]3(C)Oc4cc(=O)c(O)cc(C)c4C[C@@H]3C[C@H](O)[C@]1(C)O2", "inhibition": "40.2% (active)"}, {"smiles": "Cn1c(=O)c(N2CCC(C(=O)NCc3ccc(F)cc3)CC2)nc2cccnc21", "inhibition": "16.8% (inactive)"}, {"smiles": "COC(=O)c1cccc(Oc2nc(OC)nc(OC)n2)c1", "inhibition": "-1.33% (inactive)"}, {"smiles": "O=C(NCCc1ccc(F)cc1)c1ccc(S(=O)(=O)Nc2ccccc2F)cc1", "inhibition": "13.4% (inactive)"}, {"smiles": "COc1cccc(CCNC(=O)Cc2cc(-c3ccc(C)cc3)on2)c1", "inhibition": "-2.69% (inactive)"}, {"smiles": "Cc1cccc(NC(=O)Cn2c(C)ncc(C(=O)NC3CCCC3)c2=O)c1C", "inhibition": "2.77% (inactive)"}, {"smiles": "O=C(CN1C(=O)C2CCCC2=Nc2ccccc21)Nc1ccc(F)cc1F", "note": "(stereo not drawn)", "inhibition": "59.2% (active)"}, {"smiles": "Cc1cccc(-c2nnc(-c3cccc(S(=O)(=O)N4CCCC4)c3)o2)c1", "inhibition": "6.44% (inactive)"}, {"smiles": "COc1ccc(-c2cc(C(F)F)n3ncc(C(=O)N(C)Cc4c(C)nn(C)c4C)c3n2)cc1", "inhibition": "-8.87% (inactive)"}, {"smiles": "COc1ccc(CNC(=O)c2[nH]nc3c2CCc2ccccc2-3)cc1", "inhibition": "67.3% (active)"}, {"smiles": "Clc1ccc2ncnc(NC3CCCCC3)c2c1", "inhibition": "39.8% (active)"}, {"smiles": "COc1ccc(CNC(=O)Cn2ncc3ccc(C)cc32)cc1", "inhibition": "16.8% (inactive)"}, {"smiles": "O=C(CN1C(=O)c2cccnc2Sc2ccccc21)Nc1ccc(F)cc1F", "inhibition": "-19.9% (inactive)"}, {"smiles": "Cc1nc(C2CCCN2)nc2c1CCC(=O)N2CC1CCCCC1", "note": "(stereo not drawn)", "inhibition": "3.63% (inactive)"}, {"smiles": "CN1CCN(c2ncc3c(=O)n(Cc4ccccn4)ccc3n2)CC1", "inhibition": "11.4% (inactive)"}, {"smiles": "O=c1ccc(-c2nc(-c3cnccn3)no2)cn1Cc1ccccc1C(F)(F)F", "inhibition": "7.06% (inactive)"}, {"smiles": "CCS(=O)(=O)Nc1cc(S(=O)(=O)Nc2cc(Cl)ccc2Cl)ccc1N1CCOCC1", "inhibition": "-13% (inactive)"}, {"smiles": "O=C(CCCC1=NS(=O)(=O)c2ccccc2N1)Nc1ccc(C(=O)O)cc1", "inhibition": "25.1% (inactive)"}, {"smiles": "Cc1nn(-c2cccc(F)c2)c2c1C(C(=O)c1cc3ccccc3o1)CC(=O)N2", "note": "(stereo not drawn)", "inhibition": "2.88% (inactive)"}, {"smiles": "CC(C)C(=O)Oc1cn(CCCN2CCCC2=O)c2nc(C(C)C)n3c4ccccc4nc3c12", "inhibition": "-84.6% (inactive)"}, {"smiles": "CCOc1ccccc1NC(=O)Cc1cccs1", "inhibition": "43.3% (active)"}, {"smiles": "COc1ccc(NC(=O)CCN2C(=O)c3cccnc3Sc3ccccc32)cc1", "inhibition": "0.608% (inactive)"}, {"smiles": "CCCNC(=O)c1nn(-c2ccc(F)cc2)c2c1CCCCC2", "inhibition": "3.82% (inactive)"}, {"smiles": "Cc1ccc(CNc2nnc(-c3nnc(C)o3)c3ccccc23)cc1", "inhibition": "3.95% (inactive)"}, {"smiles": "O=C(Cc1ccc(F)cc1)Nc1ccccc1Cc1ccccc1", "inhibition": "27.4% (inactive)"}, {"smiles": "O=C(Nc1ccc(-c2nc3cccnc3s2)cc1)C(c1ccccc1)c1ccccc1", "inhibition": "-146% (inactive)"}, {"smiles": "CCc1cc(C2CCCN2S(=O)(=O)c2ccc(C(C)C)cc2)on1", "note": "(stereo not drawn)", "inhibition": "9.48% (inactive)"}, {"smiles": "COc1ccccc1NC(=O)Nc1ccc(CCc2nc3ccccc3[nH]2)cc1", "inhibition": "-12.4% (inactive)"}, {"smiles": "CCc1cc(=O)n(CC(=O)NC2CCCC2)c(N2CCOCC2)n1", "inhibition": "0.695% (inactive)"}, {"smiles": "O=C(CCc1nc2sc3c(c2c(=O)[nH]1)CCCC3)Nc1ccc(F)cc1", "inhibition": "2.56% (inactive)"}, {"smiles": "CC1CCC(NC(=O)Cn2c(=O)[nH]c3ccccc3c2=O)CC1", "note": "(stereo not drawn)", "inhibition": "41.5% (active)"}, {"smiles": "CN(CCc1ccccc1)c1nccc(N2CCN(C(=O)c3csc(-c4cccnc4)n3)CC2)n1", "inhibition": "19.2% (inactive)"}, {"smiles": "Cc1ccc(NS(=O)(=O)c2cc3n(c2)CCCNC3=O)c(F)c1", "inhibition": "-11.3% (inactive)"}, {"smiles": "Cc1noc(C)c1CC(=O)N1CCN(c2ccccc2F)CC1", "inhibition": "20.5% (inactive)"}, {"smiles": "Cc1nc2cc(C(=O)NCc3ccccn3)ccc2n1-c1cccc(F)c1", "inhibition": "0.0347% (inactive)"}, {"smiles": "Cc1cnc(N2CC[C@@H]3[C@@H](CO[C@@H]3CNS(C)(=O)=O)C2)nc1", "inhibition": "-4.98% (inactive)"}, {"smiles": "CN1CCN(S(=O)(=O)c2cccc(C(=O)Nc3cccc(S(N)(=O)=O)c3)c2)CC1", "inhibition": "-6.3% (inactive)"}, {"smiles": "COC(=O)COc1cccc2c(=O)n(CC(=O)N3CCc4ccccc43)ccc12", "inhibition": "35.8% (active)"}, {"smiles": "Cc1ccccc1CNC(=O)C1CCN(c2cnc3nccnc3c2)CC1", "inhibition": "-13% (inactive)"}, {"smiles": "Cc1nc(-c2ccc(C(=O)NCc3ccc4c(c3)OCO4)cc2)cs1", "inhibition": "29.5% (inactive)"}, {"smiles": "O=C(OCc1ccccc1F)c1cc(-c2ccccc2)nc2ccccc12", "inhibition": "7.27% (inactive)"}, {"smiles": "COc1ccc(CCNC(=O)CCCn2c(=O)c3ccccc3n(CC(=O)OCc3ccccc3)c2=O)cc1OC", "inhibition": "40.5% (active)"}, {"smiles": "COc1ccc(NS(=O)(=O)c2cc(NC(=O)/C=C/c3cccc(OC)c3)ccc2OC)cc1", "inhibition": "-3.35% (inactive)"}, {"smiles": "CCOc1ncccc1C(=O)NNC(=O)c1cn(-c2ccccc2)nc1-c1ccccc1", "inhibition": "2.51% (inactive)"}, {"smiles": "COc1ccccc1NC(=O)N1CCN(Cc2nc3ccccc3o2)CC1", "inhibition": "-4.24% (inactive)"}, {"smiles": "Cc1cc(=O)n(CC(=O)NCc2ccccc2Cl)c(N2CCCC2)n1", "inhibition": "-2.72% (inactive)"}, {"smiles": "Cc1cccc(-c2noc(Cc3nnc(-c4ccccc4)o3)n2)c1", "inhibition": "-20.8% (inactive)"}, {"smiles": "Cc1nn(-c2ccccc2)c2[nH]c(=O)c(C#N)c(-c3ccco3)c12", "inhibition": "-26.6% (inactive)"}, {"smiles": "CSc1ccccc1NC(=O)c1ccc(N2CCCC2)nn1", "inhibition": "56.7% (active)"}, {"smiles": "O=C(Cn1c(=O)n(Cc2ccc3c(c2)OCO3)c(=O)c2ccccc21)NCc1ccco1", "inhibition": "23% (inactive)"}, {"smiles": "Cc1nccc(C2CN(C(=O)CCc3c[nH]c4ccccc34)CCO2)n1", "note": "(stereo not drawn)", "inhibition": "-0.542% (inactive)"}, {"smiles": "COc1ccc(CN(C)c2ccc(S(=O)(=O)Nc3ccccn3)cn2)cc1", "inhibition": "6.32% (inactive)"}, {"smiles": "NC(=O)c1c(NC(=O)c2ccccc2Oc2ccccc2)sc2c1CCN(Cc1ccccc1)C2", "inhibition": "30.4% (active)"}, {"smiles": "O=C(Nc1ccc(Cl)c(S(=O)(=O)N2CCOCC2)c1)c1cc(-c2ccccc2Cl)nc2ccccc12", "inhibition": "-12.8% (inactive)"}, {"smiles": "COc1ccc(CNC(=O)CSc2nnc3c4ccccc4nc(-c4ccco4)n23)cc1", "inhibition": "-17% (inactive)"}, {"smiles": "CCOC(=O)c1cnc2c(C(F)(F)F)cccc2c1Sc1ccc(C)cc1C", "inhibition": "3.52% (inactive)"}, {"smiles": "COc1cccc([C@@H]2C[C@]3(C)NC(=O)CCCC[C@@H]3N2C(=O)c2cnn(C)c2)c1", "inhibition": "-8.06% (inactive)"}, {"smiles": "CCCCc1nc2sc3c(SCC(=O)NCc4ccccc4)ncnc3c2c2c1CCC2", "inhibition": "44.6% (active)"}, {"smiles": "O=C(Cc1csc(NC(=O)c2ccc(=O)[nH]c2)n1)NCc1ccco1", "inhibition": "-18.1% (inactive)"}, {"smiles": "COc1ccc(CCNC(=O)Cn2c(=O)n(CC3CCC(C(=O)NC4CCCC4)CC3)c(=O)c3ccccc32)cc1OC", "note": "(stereo not drawn)", "inhibition": "9.89% (inactive)"}, {"smiles": "O=C(CN1CCN(c2ccccc2)CC1)c1ccccc1", "inhibition": "-12.9% (inactive)"}, {"smiles": "Cc1ccccc1-c1nc(-c2cccc(OCC(=O)N3CCOCC3)c2)no1", "inhibition": "48.9% (active)"}, {"smiles": "CNC(=O)c1cc(-c2ccccc2)c(N2CCOCC2)s1", "inhibition": "2.58% (inactive)"}, {"smiles": "N#Cc1ccc(NC(=O)Nc2cccn(Cc3ccccc3F)c2=O)cc1", "inhibition": "93.3% (active)"}, {"smiles": "COc1ccc(-c2noc(-c3cc4c(COC(C)=O)cnc(C)c4oc3=O)n2)cc1", "inhibition": "-158% (inactive)"}, {"smiles": "Cc1cccc(C2=NC3(CCN(CC(=O)Nc4ccccc4C)CC3)NC2=O)c1", "inhibition": "-42.3% (inactive)"}, {"smiles": "Cc1ccc(C(=O)N2CCCC(c3nnc(-c4ccccc4)o3)C2)cc1F", "note": "(stereo not drawn)", "inhibition": "-2.67% (inactive)"}, {"smiles": "Cc1ccc(Cc2nnc(C(=O)NC(C)c3ccccc3)o2)cc1", "note": "(stereo not drawn)", "inhibition": "4.41% (inactive)"}, {"smiles": "Cc1nnc2c(NC(=O)Cc3cccc(C(F)(F)F)c3)cccn12", "inhibition": "-9.8% (inactive)"}, {"smiles": "CC(C)OCCCn1c(=O)c2ccccc2n2c(CCC(=O)NCCN3CCN(c4cccc(Cl)c4)CC3)nnc12", "inhibition": "8.41% (inactive)"}, {"smiles": "C#CCOc1ccc(CN2CCc3nc(-c4cccnc4)[nH]c(=O)c3C2)cc1OC", "inhibition": "-0.00604% (inactive)"}, {"smiles": "COCCCN1CC(=O)N2C(c3cccc([N+](=O)[O-])c3)c3[nH]c4ccccc4c3C[C@@H]2C1=O", "note": "(stereo partly drawn)", "inhibition": "-12.6% (inactive)"}, {"smiles": "CC1=C(c2ccc(Cl)cc2)S(=O)(=O)NC1=NCC(=O)NC1CCCC1", "inhibition": "20.9% (inactive)"}, {"smiles": "Cc1ccccc1-c1nc(-c2cn(CC(=O)Nc3ccccc3)cn2)no1", "inhibition": "10% (inactive)"}, {"smiles": "COc1cc(Cn2cnc3c([nH]c4ccc(Br)cc43)c2=O)cc(OC)c1", "inhibition": "26% (inactive)"}, {"smiles": "C[C@H](NC(=O)Cc1ccc(Cl)cc1)C(=O)N1CCC2(CC1)NCCc1[nH]cnc12", "inhibition": "9.11% (inactive)"}, {"smiles": "CC1=NS(=O)(=O)N(Cc2ccccc2)C=C1C(=O)Nc1cc(F)ccc1F", "inhibition": "-4.7% (inactive)"}, {"smiles": "O=C(Cn1cnc2c(sc3ccccc32)c1=O)Nc1ccc2c(c1)OCCO2", "inhibition": "23.3% (inactive)"}, {"smiles": "COC(=O)c1ccc(C(=O)NCC2(O)CCc3ccccc32)cc1", "note": "(stereo not drawn)", "inhibition": "-0.0822% (inactive)"}, {"smiles": "CCN(CC)c1ccc(NC(=O)Nc2ccc(OCc3ccccc3)cc2)cc1", "inhibition": "7.88% (inactive)"}, {"smiles": "Cc1ccc(NC(=O)C2CCCN(c3ncnc4onc(C)c34)C2)nc1", "note": "(stereo not drawn)", "inhibition": "0.0336% (inactive)"}, {"smiles": "O=C(c1cc(Cl)ccc1F)N1CCC(c2nc(C3CC3)n[nH]2)CC1", "inhibition": "-2.96% (inactive)"}, {"smiles": "c1ccc(-c2ccc(NCc3ccc4c(c3)OCO4)nn2)cc1", "inhibition": "71.6% (active)"}, {"smiles": "C=C1CCC2[C@](C)(CCC[C@]2(C)C(=O)OC)[C@H]1CCc1ccoc1CNCC(=O)O", "note": "(stereo partly drawn)", "inhibition": "28% (inactive)"}, {"smiles": "Cc1nn(-c2ccc(F)cc2F)c2c1C(C(=O)c1cc3ccccc3o1)CC(=O)N2", "note": "(stereo not drawn)", "inhibition": "31.3% (active)"}, {"smiles": "COc1ccc(-c2ccc(CCC(=O)NCc3ccccc3)o2)cc1", "inhibition": "34.6% (active)"}, {"smiles": "O=C1Nc2ccccc2C1c1c(-c2ccccc2Cl)[nH]c2[nH]c(=O)[nH]c(=O)c12", "note": "(stereo not drawn)", "inhibition": "8.48% (inactive)"}]}]}
